This note sets out measurements from the supplement of paper PMC6555819.

In the assay the test system is VDR:RXRa (NR concentration 270 nM, RXRa partner concentration 90 nM). Briefly: PBM binding z-score (relative to random genomic background probes); higher = stronger binding; sequences stand for … in GC…GCGATTGACAGCGTAGAATGAAGG
As to the method: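 Protein-binding microarray (Agilent 4x180K custom design, double-stranded 60-nt probes: 5' GC cap, 34-nt variable region, 24-nt constant primer region; full probe sequence given). Purified or IVT nuclear receptor:RXRα heterodimers (3:1 NR:RXRα, mostly 270:90 nM) or homodimers were incubated for 1 h in PBS with 2% milk and no ligand, then detected with Alexa488 antibodies. Fluorescence from o1-orientation probes (~5 replicates averaged) was converted to z-scores against 500 random hg19 background probes. Variable regions are seed direct-repeat (DR0–DR5) sites, all their single-nucleotide variants and half-site ablations.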
Turning to ATCGAAACGTCGTGAGGTGAGTATACAGAAAGGC, the PBM binding z-score was -0.25.
In turn, ACTATCAGGCCAAGGGTCACTCAAGATTAGTCCG came in with a PBM binding z-score of 3.13.
For CTAACTAGGTCAAAGGACAGTGAAAGGCGACGTA the value was 1.3; for CTATGTAGGTTCAGGGGGTCATTCAGTTTGAAAG, 6.91; for CGAACTAGGTCAGAACAGGACATTGAAGGATGAT, 1.59.
For ATCGAAAGGTCGAAGGTGAGTCTACCCACCCGAA the value was 3.08.
Next, CGAACTACGTCACCAGGACAGTGAAGAGGTTGGA: -0.211; TCGAGTAGGTTACGGGGGCACTCAGGGATGAAGA: 3.33; CTTTGTAGGTTAAGGGGGTCATTCAGTTTGAAAG: 7.48.
As to CAAAGTAGGTCACCGGAAGGTCAAAGTCCGCATG, the PBM binding z-score was found to be 6.18.
For CCTAGCAGGCCACGGTCACTCAAGCATTTCGCTT the value was -0.261; for AATACAGGGTCACTAGGCCCGAGTAGGTACGAAT, 3.96; for CCAAGTAGGTTACGAGGGGGCATTCAGTGCGAAT, 5.54.
For TAGCCTAGGTCATTGGGCTAGTATAGTACGCATC the value was 2.03.
With CGAACTAGGTCAGAACAGGACAGTTAAGGATGAT, the PBM binding z-score was found to be 1.02.
For CGAACTAGGTAAAGGACAGTGAATCTCCGCACGC the value was -0.323; for GATACAGGGTCAAGGCCAGAGTACGCGTATTGAT, 4.28; for GGAACGAGGGCATTCGAGTTGATAGCATGGCGAT, 3.76.
For ATATGTAAGTTAGGGTCATTCAGAAAGTAGGGAA the value was 4.5; for CGAACTAGGACATCCAGGACAGTGAATACATTGA, -0.0982.
With CTATGTAGGTTAATGGGGTCATTCAGTTTGAAAG, the PBM binding z-score was found to be 7.83.
Next, CCTACTGGGCCATTCAGAGGTCACTGATCATATG: 3.58; CTCGAAAGGTCGTGCTCAGGTGAGTATGCCAAAC: 3.25; CGTCCAAGGTCAATGCTAGGCCAGTGAAAGCATT: 3.78.
For AATACAGGGTCACTAGGCCAGAGTGGGTACGAAT the value was 3.97; for CTACGTAGGTTAAGGGGGTCATTCAGTTTGAAAG, 7.58.
As to CGAACTAGGTCACCAGGACAATGAAGAGGTTGGA, the PBM binding z-score is 2.21.
For CCTAGTAGGTTACGAGGGGGCATTCAGTGCGAAT the value was 5.12; for CCGACTGGGGCAAAGGTTACCACACTCAGTACGA, 1.81; for AGAGTGAGGTTACCAAAGATCAGGGAAACGCTTG, 1.64.
For ATCGAAAAGTCGAAGGTGAGTATACCCACCCGAA the value was -0.47.
Turning to CGAACTAGGACACCAGGACAGTGAAGAGGTTGGA, the PBM binding z-score is -0.285.
CATAGTTGGTCAAGGTCACACACGCTATAGGTAC showed a PBM binding z-score of 4.32.
On to CGAACTAGGTCACCAGGAGAGTGAAGAGGTTGGA, for which the PBM binding z-score was found to be 1.71.
On to ATCTCTAGGTAAAGGTCAGTGAAAGATCGATAGA, for which the PBM binding z-score stood at 2.89.
CCTACTGGGCCACGTAAGGTCATTGATTCAGTGA returned a PBM binding z-score of 3.69.
For AGTCAAAGTTCAGGACGAGGTACCGTAAAGCACG the value was 2.08; for GACACAGGGTCAGCTAGAGGCCAGAGTATGGAAA, 3.19; for CCGAGTAGGTTACGAGGGGCCATTCAGTGCGAAT, 3.09.
Next, AGTCAAAGTTCACGACGAGGTAACGTAAAGCACG: 5.05.
